Bioassay records: PubChem, National Center for Advancing Translational Sciences (NCATS)
FMDV inh: foot and mouth disease virus antiviral activity. AID 1159524. 1.2% of 410,000 active. Potency, µM (titrated, usually from 57.9 µM), for the others: at the highest dose activity change, negative = inhibition, most hits filed as inhibitors. FMDV antiviral cell-based qHTS; calls by dose curve; tested in HEK293T cells; also: read-out not given here; nearly all actives have a fitted effect of over 45% in size
RE007 growth inh: less growth of the S. pombe RE007 Vpr strain; S. pombe RE007 Vpr strain, BacTiter-Glo ATP luminescence, 24 h; Potency, µM (doses to about 92.2 µM), for the others: at the top dose activity change, negative = less growth, usual class: inhibitors; 0.21% of 360,000 active; active = well fitted falling curve with a large enough effect; inconclusive = small, poorly fitted or top-dose-only effect; inactive = no such curve, though single readings can be large or run the other way; also: nearly all actives have a fitted effect of over 50% in size
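Fission yeast RE007 carrying one integrated HIV-1 vpr copy, seeded at OD 0.01 in PMG+AL medium with 23 nL pinned compound. Grown 24 h at 30 degrees; viability read by BacTiter-Glo luminescence after 5 min.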
Tb PYK inh: T. brucei pyruvate kinase inhibition; Q57TT1; TbPYK enzyme, Kinase-Glo Plus ATP luminescence, 45 min; Potency, µM (top dose mostly 76.8 µM), inactives show at the top dose activity, negative = inhibition, most hits filed as inhibitors; 0.12% of 410,000 active; AID 624173; also: nearly all actives have a fitted effect of over 50% in size
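Assay buffer: 50 mM TEA pH 7.2, 100 mM KCl, 10 mM MgCl2, 0.05% BSA, 0.01% Tween-20. Pyruvate kinase from T. brucei plus substrate met compound, then ADP (130 uM final). Luminescence was read post 45 min RT.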
Sm TGR block: blocks Schistosoma mansoni thioredoxin glutathione reductase; Q962Y6; purified TGR, DTNB reduction, TNB absorbance 405 nm; Potency, µM (series often up to 114 µM), for inactives: top-dose activity change, negative = inhibition, hits mostly inhibitors; 3% of 360,000 active; AID 485364; also: nearly all actives have a fitted effect of over 60% in size
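First, TGR (20 nM dispensed) and NADPH were mixed with compound. Second, a 15 min room-temperature incubation followed. Third, further NADPH and then DTNB were added to start the reaction. Finally, TNB absorbance was monitored kinetically.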
An asterisk follows results filed as active; ? = inconclusive; · = no result given; [ ] = dose if it differs, or a comment. The list is not random: actives were taken first. Their share in the collection is about 3.7%. Unless noted, calls follow the shape of the dose curve; as a rule, active = well fitted curve in the direction sought with a large enough effect; inconclusive = small, poorly fitted or top-dose-only effect, or another doubt; inactive = no such curve, though single readings can be large; an effect the other way counts as inactive or inconclusive. % is scaled to controls: 0 for no effect and ±100 for the full control effect; potency is read from the fitted curve at half-maximal effect.

SMILES	FMDV inh	RE007 growth inh	Tb PYK inh	Sm TGR block
O=C(/C(=C/c1ccncc1)n1ccnc1)c1ccc(Cl)cc1Cl	22µM*	-2%	-3%	-29%
COCCn1c(-c2ccco2)csc1=Nc1cccnc1	-21%	-11%	-3%	?
Cc1ccoc1C(=O)NCCCNC(=O)c1occc1C	1%	1%	-1%	45µM*
Cc1ccc(C)c(N2CCN(c3nc4ccccc4n4c(C)nnc34)CC2)c1	-25%	·	2%	3%
O=C(COc1ccccc1)Nc1nnc(SCc2cc(=O)c3ccccc3[nH]2)s1	?	·	?	-8%
COc1cccc(NC(=O)C2CC(=O)N(c3ccc(Br)cc3)C2)c1 (stereo not drawn)	-13%	·	3%	-1%
Cc1ccc(NC(=O)CN2C(=O)N/C(=C/c3cc(C)n(-c4cccc(C(=O)O)c4)c3C)C2=O)cc1	7%	-9%	-4%	20µM*
CS(=O)(=O)c1ccc(C(=O)OCC(=O)N2CCOCC2)cc1[N+](=O)[O-]	?	·	0%	·
O=C(OCC(=O)N1CCCC1=O)c1cc(Cl)ccc1O	18%	16µM*	1%	-2%
CC1(C(=O)Nc2ccc3nc[nH]c3c2)CCN1C(=O)Cc1ccc(-c2ccccc2)cc1 (stereo not drawn)	32µM*	-15%	0%	·
Cc1ccc(C2Nc3ccccc3-n3c(-c4ccccc4)c4c(=O)n(C)c(=O)n(C)c4c32)o1 (stereo not drawn)	?	·	2%	-34%
CCOC(=O)c1cc(S(=O)(=O)Nc2ccc(OC)cc2OC)cn1C	11%	10%	-1%	56µM*
Cc1nc(CN2CCN(C(=O)CC3(c4ccccc4Cl)CC(=O)N(C)C3=O)CC2)cs1 (stereo not drawn)	3%	·	·	·
CCCN1C(=O)/C(=C/c2ccco2)SC1=Nc1ccc(OC)cc1	?	-15%	-3%	50µM*
O=S(=O)(O)Oc1ccc(C(c2ccc(OS(=O)(=O)O)cc2)c2ccccn2)cc1	·	·	-14%	·
O=C1NC(=O)N(Cc2cccs2)C(=O)/C1=C/c1ccc(N2CCOCC2)cc1	?	-2%	?	?
O=S(=O)(Nn1c(O)c(C=C2N=c3ccccc3=N2)sc1=S)c1ccccc1	-8%	2%	0%	11µM*
COc1cc(OC)c(NC(=O)N2CCN3CCCCC3C2)cc1Cl (stereo not drawn)	-1%	·	0%	8%
O=c1c(-c2ccco2)[n+]([O-])c2ccccc2n1OCc1ccccn1	4%	-13%	2%	18µM*
C=C[C@@]1(C)CC(=O)[C@@]2(O)[C@@]3(C)[C@@H](O)CCC(C)(C)[C@@H]3[C@H](OC(=O)CCN(C)C)[C@H](OC(C)=O)[C@@]2(C)O1	-9%	·	·	·
CCOC(=O)[C@@](C)(N)Cc1ccc(O)c(O)c1	·	·	3%	·
CC(=O)c1sc(NC(=O)c2ccc(Br)o2)nc1C	0%	-15%	-14%	-27%
COc1ccccc1NC(=O)CSc1nc2ccccc2c(=O)n1C	14µM*	3%	-14%	0%
C/C(=C\c1ccc2c(c1)OCO2)C1Nc2cccc3cccc(c23)N1	7%	·	-10%	20µM*
CNS(=O)(=O)c1cn(CC(=O)N2CCN(c3ccccc3OC)CC2)cc1S(=O)(=O)NC	10%	·	5%[15.4 µM]	-1%
SMILES	FMDV inh	RE007 growth inh	Tb PYK inh	Sm TGR block
Cc1cc(CNC(=S)Nc2cccc(Cl)c2Cl)nn1C	1%	18%	-10%	13µM*
CCN(CC)c1cc(NCCO)c([N+](=O)[O-])c2nonc12	-1%	-15%	-3%	-11%
COc1ccc(C[C@@H]2CN3C(=NC[C@@H]3C)N2C[C@H](C)NC(=O)c2ccc(C)c(Br)c2)cc1	-6%	-9%	0%	22µM*
Cc1ccc(CNC(=O)c2sc3nc4n(c(=O)c3c2C)CCCCC4)cc1	-12%	·	?	-13%
CCOC(=O)N1CCC2(CC1)C(C#N)=C(N)OC1=C2C(=O)CC(C)(C)C1	-13%	4%	-21%	1%
Cc1ccc(-c2ccnc(-n3ncc(C(=O)N(C)CC4CCCN(C)C4)c3C)n2)o1 (stereo not drawn)	0%	·	·	·
c1ccc(-c2cn3nc(-c4ccccc4)sc3n2)cc1	10µM*	9%	-4%	·
Cc1ccc(NNC(=O)c2cc(C(C)(C)C)nn2Cc2ccccc2)cc1	-9%	5%	4%	45µM*
Cc1cc(C(=O)Nc2cccc(F)c2)c2c(C)nn(-c3cccc(Cl)c3C)c2n1	?	·	0%	1%
